Screening results (PubChem)
Menin-MLL TR inh: displaces Texas Red mutant MLL peptide from human menin; O00255; Menin + Texas Red MLL mutant peptide, fluorescence polarization; Potency, µM (series often up to 61.6 µM), inactives show at the highest dose FP activity change, negative = inhibition, most hits filed as inhibitors; 270,000 compounds, 0.23% hits; AID 1768; active means well fitted inhibition curve with a large enough effect in the polarisation, with a control signal flat, not every such curve was filed as active; inconclusive means small, poorly fitted or top-dose-only effect, or effect the other way, or a change in a side signal; inactive means no such curve, though single readings can be large or run the other way; the % refers to the polarisation; further: potency means the concentration at half of the fitted maximal effect; % of control where 0% means no effect
GLS inhibitor: glutaminase GLS (human) inhibition; GLS enzymatic activity, qHTS titration; Potency, µM (highest dose often 45.5 µM), inactives show top-dose activity change, negative = inhibition, usual class: inhibitors; O94925; 410,000 compounds, 0.21% hits; active means well fitted inhibition curve with a large enough effect; inconclusive means small, poorly fitted or top-dose-only effect, or another doubt; inactive means no such curve, though single readings can be large or run the other way; further: potency means the concentration at half of the fitted maximal effect; on the % scale 0 is the no-effect control and ±100 the full control effect
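Compounds were pin-transferred onto hKGA, after which L-glutamine (1 mM solution) and a detection mix of glutamate oxidase, HRP and Amplex Red were added. Initial and 30 min RT fluorescence reads were collected.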
Six1-Eya2 blk: Six1/Eya2 interaction inhibition | AlphaScreen GST-Six1/His-Eya2 binding, biochemical; hits give low values | 360,000 compounds, 0.56% hits | Q15475+O00167 | activity change, % (concentration not given with the values) | AID 651725; further: on the % scale 0 is the no-effect control and ±100 the full control effect
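AlphaScreen luminescence read after one hour at 37 °C in darkness. Pin-transferred compounds met GST-Six1 and His-Eya2 protein (5X stock 250 nM/500 nM) plus glutathione donor and Ni-chelate acceptor beads (5X, 50 ug/mL).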
MLL CXXC-DNA inh: blocks binding of human MLL CXXC domain to DNA; MLL-CXXC / FITC-HOXA9 DNA fluorescence polarization; Potency, µM (doses to about 115 µM), for the others: at the top dose activity change, negative = inhibition, usual class: inhibitors; 290,000 compounds, 0.037% hits; active means well fitted inhibition curve with a large enough effect in the polarisation, with a control signal flat, not every such curve was filed as active; inconclusive means small, poorly fitted or top-dose-only effect, or effect the other way, or a change in a side signal; inactive means no such curve, though single readings can be large or run the other way; the % refers to the polarisation; further: potency means the concentration at half of the fitted maximal effect
Target sequence (Q03164 whole entry, looked up, the tested form may be a part): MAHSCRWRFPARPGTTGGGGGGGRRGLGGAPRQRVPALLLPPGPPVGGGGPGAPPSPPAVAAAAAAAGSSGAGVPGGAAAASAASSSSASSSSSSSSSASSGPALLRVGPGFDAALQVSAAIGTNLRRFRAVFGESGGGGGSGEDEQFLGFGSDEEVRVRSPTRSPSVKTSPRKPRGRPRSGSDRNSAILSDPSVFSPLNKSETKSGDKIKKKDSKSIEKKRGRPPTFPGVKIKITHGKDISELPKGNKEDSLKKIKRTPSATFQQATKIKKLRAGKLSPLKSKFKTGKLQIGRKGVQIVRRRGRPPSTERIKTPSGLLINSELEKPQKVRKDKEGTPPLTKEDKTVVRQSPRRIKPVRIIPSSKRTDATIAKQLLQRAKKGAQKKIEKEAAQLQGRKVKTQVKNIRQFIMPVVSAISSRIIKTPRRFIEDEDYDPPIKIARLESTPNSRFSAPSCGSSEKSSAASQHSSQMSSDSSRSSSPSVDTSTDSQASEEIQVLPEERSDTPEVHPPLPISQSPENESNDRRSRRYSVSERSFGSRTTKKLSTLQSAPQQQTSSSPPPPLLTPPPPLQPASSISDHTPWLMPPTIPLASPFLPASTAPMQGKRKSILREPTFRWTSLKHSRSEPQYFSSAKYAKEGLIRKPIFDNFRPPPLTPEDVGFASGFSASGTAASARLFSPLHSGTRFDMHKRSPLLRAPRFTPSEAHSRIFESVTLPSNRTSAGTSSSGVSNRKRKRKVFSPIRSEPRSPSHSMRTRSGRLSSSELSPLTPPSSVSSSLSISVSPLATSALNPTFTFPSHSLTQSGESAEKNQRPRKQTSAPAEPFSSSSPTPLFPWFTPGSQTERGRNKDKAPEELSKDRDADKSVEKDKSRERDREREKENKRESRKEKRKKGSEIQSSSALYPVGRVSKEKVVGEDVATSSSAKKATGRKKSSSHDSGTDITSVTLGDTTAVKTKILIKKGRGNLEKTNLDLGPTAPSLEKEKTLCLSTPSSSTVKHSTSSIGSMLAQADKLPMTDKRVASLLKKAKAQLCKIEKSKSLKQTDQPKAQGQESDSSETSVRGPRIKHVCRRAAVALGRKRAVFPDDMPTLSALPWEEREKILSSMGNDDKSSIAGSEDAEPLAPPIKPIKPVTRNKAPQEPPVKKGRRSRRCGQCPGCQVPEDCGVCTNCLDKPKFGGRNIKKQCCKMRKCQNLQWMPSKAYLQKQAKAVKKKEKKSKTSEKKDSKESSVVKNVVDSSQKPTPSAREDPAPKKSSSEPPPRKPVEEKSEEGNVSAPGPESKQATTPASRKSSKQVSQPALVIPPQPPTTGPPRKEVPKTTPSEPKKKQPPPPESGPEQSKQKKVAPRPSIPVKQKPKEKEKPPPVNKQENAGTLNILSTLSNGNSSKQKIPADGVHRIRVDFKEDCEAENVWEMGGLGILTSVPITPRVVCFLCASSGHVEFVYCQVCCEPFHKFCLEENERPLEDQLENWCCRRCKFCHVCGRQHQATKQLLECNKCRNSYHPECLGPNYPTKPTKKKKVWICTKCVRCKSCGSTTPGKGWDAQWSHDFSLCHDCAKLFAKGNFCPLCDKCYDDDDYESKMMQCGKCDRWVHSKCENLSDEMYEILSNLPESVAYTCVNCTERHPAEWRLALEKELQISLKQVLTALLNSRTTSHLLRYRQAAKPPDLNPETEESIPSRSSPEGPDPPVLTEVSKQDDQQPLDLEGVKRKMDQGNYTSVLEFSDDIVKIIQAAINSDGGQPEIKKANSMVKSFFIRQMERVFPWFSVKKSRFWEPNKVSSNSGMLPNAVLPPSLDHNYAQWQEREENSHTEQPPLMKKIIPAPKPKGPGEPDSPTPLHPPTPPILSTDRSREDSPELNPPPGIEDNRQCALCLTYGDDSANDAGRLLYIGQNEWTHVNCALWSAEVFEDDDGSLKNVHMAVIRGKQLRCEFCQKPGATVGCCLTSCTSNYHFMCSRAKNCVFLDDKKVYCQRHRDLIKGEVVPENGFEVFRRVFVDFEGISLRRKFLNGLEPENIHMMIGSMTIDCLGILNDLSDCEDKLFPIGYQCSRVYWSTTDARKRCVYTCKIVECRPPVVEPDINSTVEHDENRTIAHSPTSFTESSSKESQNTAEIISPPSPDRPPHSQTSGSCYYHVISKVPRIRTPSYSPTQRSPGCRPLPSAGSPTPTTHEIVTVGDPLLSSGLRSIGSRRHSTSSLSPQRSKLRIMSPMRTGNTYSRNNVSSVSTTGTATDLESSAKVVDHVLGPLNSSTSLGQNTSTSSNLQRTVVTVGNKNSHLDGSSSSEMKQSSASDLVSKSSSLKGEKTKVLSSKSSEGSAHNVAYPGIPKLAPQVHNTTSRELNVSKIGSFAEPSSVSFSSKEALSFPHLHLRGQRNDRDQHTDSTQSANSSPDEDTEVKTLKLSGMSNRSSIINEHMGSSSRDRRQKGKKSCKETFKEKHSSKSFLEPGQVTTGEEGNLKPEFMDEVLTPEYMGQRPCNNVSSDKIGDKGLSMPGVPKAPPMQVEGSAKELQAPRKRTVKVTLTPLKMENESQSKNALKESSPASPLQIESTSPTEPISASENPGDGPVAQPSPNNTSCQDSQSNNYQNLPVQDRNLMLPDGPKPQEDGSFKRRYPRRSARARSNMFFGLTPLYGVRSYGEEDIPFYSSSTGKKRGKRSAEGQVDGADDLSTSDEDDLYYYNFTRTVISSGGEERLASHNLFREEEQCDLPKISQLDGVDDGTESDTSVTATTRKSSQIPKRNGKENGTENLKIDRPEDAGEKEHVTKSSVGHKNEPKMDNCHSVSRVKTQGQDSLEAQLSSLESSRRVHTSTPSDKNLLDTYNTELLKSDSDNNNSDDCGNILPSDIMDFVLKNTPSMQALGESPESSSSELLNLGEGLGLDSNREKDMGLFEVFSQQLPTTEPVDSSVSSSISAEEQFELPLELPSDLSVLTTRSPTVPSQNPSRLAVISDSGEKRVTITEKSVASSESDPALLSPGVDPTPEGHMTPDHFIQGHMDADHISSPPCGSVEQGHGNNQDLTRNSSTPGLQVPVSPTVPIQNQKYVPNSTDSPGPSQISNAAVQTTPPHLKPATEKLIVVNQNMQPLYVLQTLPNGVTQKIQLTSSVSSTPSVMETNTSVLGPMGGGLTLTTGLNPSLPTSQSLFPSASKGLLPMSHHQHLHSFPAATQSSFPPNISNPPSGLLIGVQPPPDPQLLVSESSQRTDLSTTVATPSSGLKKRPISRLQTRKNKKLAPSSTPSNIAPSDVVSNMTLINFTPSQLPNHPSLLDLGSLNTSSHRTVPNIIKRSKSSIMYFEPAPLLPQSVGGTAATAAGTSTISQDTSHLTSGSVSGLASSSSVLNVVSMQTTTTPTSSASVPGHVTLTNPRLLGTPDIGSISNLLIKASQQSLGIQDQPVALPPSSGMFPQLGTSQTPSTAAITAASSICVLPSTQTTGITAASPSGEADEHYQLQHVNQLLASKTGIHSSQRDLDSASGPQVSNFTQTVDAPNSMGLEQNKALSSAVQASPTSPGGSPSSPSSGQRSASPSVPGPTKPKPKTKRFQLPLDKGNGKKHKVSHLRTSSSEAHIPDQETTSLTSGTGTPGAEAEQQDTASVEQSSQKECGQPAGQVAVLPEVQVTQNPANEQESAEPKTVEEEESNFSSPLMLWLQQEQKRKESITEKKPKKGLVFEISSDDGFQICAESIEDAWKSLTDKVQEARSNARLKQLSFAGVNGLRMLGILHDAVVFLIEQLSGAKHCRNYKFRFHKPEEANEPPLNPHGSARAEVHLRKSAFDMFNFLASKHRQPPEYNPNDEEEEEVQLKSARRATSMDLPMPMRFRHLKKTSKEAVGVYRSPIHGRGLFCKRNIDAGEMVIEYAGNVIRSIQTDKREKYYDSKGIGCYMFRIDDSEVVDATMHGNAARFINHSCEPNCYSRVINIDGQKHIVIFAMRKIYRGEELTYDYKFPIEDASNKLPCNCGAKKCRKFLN
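Fluorescence polarization: 7 uM MLL-CXXC (stock) preincubated 5 min with compounds, then 50 nM fluorescein-HOX-A9 DNA (stock) added; 30 min ambient. Buffer 50 mM Tris-HCl pH 7.5, 50 mM NaCl, 1 mM DTT, 0.05% BSA.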
CtBP-E1A blk: CtBP/E1A binding inhibition; AlphaScreen GST-E1A/His-CtBP binding, 1536-well; hits give low values; 340,000 compounds, 0.49% hits; activity change, % (test concentration not listed); further: on the % scale 0 is the no-effect control and ±100 the full control effect
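GST-E1A and His-tagged CtBP (125 nM each as 5X stock) were preincubated with pin-transferred compound for 2 h at 37 °C in the dark, then glutathione donor and nickel acceptor beads were added for 1 h before AlphaScreen reading.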
Menin-MLL FL inh: inhibitors of human menin-MLL interaction, wild-type MLL peptide; Fluorescence polarization, fluorescein-MLL peptide displacement from menin; FP activity change, % at 61.4 µM; 290,000 tested, under 10 active; AID 1766; active means well fitted curve in the direction sought with a large enough effect in the polarisation, not every such curve was filed as active; inconclusive means small, poorly fitted or top-dose-only effect, or effect the other way, or a change in a side signal; inactive means no such curve, though single readings can be large or run the other way; the % refers to the polarisation; further: % of control where 0% means no effect
Active calls of the source: *; u = inconclusive; x = no result shown; [ ] = remark or other dose. Rows were chosen to be rich in hits. Some 0.83% of all compounds tested hit in one or more screens of this group. Unless noted, no stated cut-off is given here; in the data, active means activity change below about -65%; inconclusive means mostly about -30% to -63%; inactive means weaker than that.

SMILES	Menin-MLL TR inh	GLS inhibitor	Six1-Eya2 blk	MLL CXXC-DNA inh	CtBP-E1A blk	Menin-MLL FL inh
COc1cc(/C=N/NS(=O)(=O)c2ccc(C)c([N+](=O)[O-])c2)cc([N+](=O)[O-])c1O	25.1µM*	-12.6%	-5.9	8.3%	-12.2	-8.2
O=[N+]([O-])c1ccc(C(=S)N2CCN(c3ccc(F)cc3)CC2)cc1	24.2%	15.8µM*	u	-29.6%	7.4	-0.8
CCc1ccc(NC(=O)CSC2=Nc3ccccc3C3=NC(CC(=O)NCc4cccs4)C(=O)N23)cc1 (centres undefined)	x	7.3%	x	x	x	x
CCc1ccc2[nH]c(=O)c(C3C(C#N)=C(N)Oc4c3ccc3cccnc43)cc2c1 (centres undefined)	-14.2%	38.1%	u	-0.9%	-86.4*	4.7
CN(C)c1ccc(N=C/C=C2/N(C)c3ccccc3C2(C)C)cc1	-19.4%	46.0%	-67.5*	76.0%	x	u
CCN1CCN(CCCNC(=O)Cn2c(-c3cccs3)cc3cc(F)ccc32)CC1	x	1.3%	x	x	x	x
COc1ccc(OC)c(NC(=O)Cn2cc(C(=O)c3ccc(Cl)cc3)c(=O)c3cc(OC)ccc32)c1	x	-4.6%	x	x	x	x
Oc1c(CNc2ccccc2)cc(COCc2ccccc2)c2cccnc12	x	3.4%	x	x	x	x
CCOc1cc(N2CCOCC2)c(OCC)cc1NC(C)C(=O)N1CCN(CC)CC1 (centres undefined)	31.6µM*	u	-25.0	16.6%	-16.3	-0.5
O=C(O)c1ccc(Cl)c(S(=O)(=O)NCC2CCCO2)c1 (centres undefined)	-0.7%	10µM*	-7.3	2.9%	-7.8	3.4
O=C(Nc1ccccc1C(F)(F)F)c1ncn[nH]1	x	-3.9%	-73.6*	-3.5%	-87.9*	0.9
COc1cccc(/C=N/Nc2ccccc2C(=O)O)c1O	u	17.5%	-5.2	5.0%	-10.2	2.5
CN(C)c1ccc(-n2cccc2)cc1	x	8.4%	-67.9*	-0.9%	u	-0.9
Cc1ccccc1-n1sc2cc(F)ccc2c1=O	11.4%	u	-1.4	17.7%	-16.4	-3.1
CC(=O)Nc1ccc(S(=O)(=O)Oc2cccc(/C=C3\SC(N)=NC3=O)c2)cc1	u	17.8µM*	-6.2	27.3%	-22.8	11.8
COc1cccc(Nc2nc(C(N)Cc3ccccc3)cs2)n1 (centres undefined)	x	5.0%	-18.6	x	-25.3	x
C=C1CCN(C(Cc2ccccc2)C(=O)NCc2ccc(Cl)cc2)S(=O)(=O)c2ccccc21 (centres undefined)	13.2%	x	x	x	x	-1.7
O=c1c2ccccc2sn1-c1cccc(Cl)c1	x	7.94µM*	-11.1	x	-3.4	x
N=C(N)c1ccc(OCCCOc2ccc(C(=N)N)cc2Br)c(Br)c1	x	3.9%	x	x	x	x
O=c1c2ccccc2sn1-c1ccccc1F	x	7.94µM*	-3.4	x	0.0	x
CCc1ccccc1Nc1nn2c(=O)c3ccc(C(=O)NCc4ccccn4)cc3nc2s1	17.0%	0.1%	u	-5.6%	-78.7*	5.2
O=c1c(-c2ccc(Cl)cc2)nc2cnc(N3CCNCC3)nc2n1Cc1ccc(F)cc1	14.1%	x	x	x	x	-1.7
CC1CCN(c2ccc(NC(=O)Cc3ccccc3)cc2)CC1	6.3%	-8.3%	-23.3	-7.5%	-0.5	0.8
Cc1cc(C)cc(-c2nnc(SCC(=O)Nc3cc(C)on3)o2)c1	x	-2.0%	u	x	-65.4*	x
O=C(c1ccc(Cl)c(Cl)c1)c1cnc(Nc2ccccc2)s1	22.4µM*	0.7%	6.7	7.2%	-2.6	1.9
SMILES	Menin-MLL TR inh	GLS inhibitor	Six1-Eya2 blk	MLL CXXC-DNA inh	CtBP-E1A blk	Menin-MLL FL inh
CC1CCC2C(=O)OC(COc3ccc(C(C)(C)C)cc3)CN2C1c1ccc(Br)cc1 (centres undefined)	2.3%[11.7 µM]	x	x	x	x	-2.2[11.7 µM]
Cc1cccc(/C=N/NC(=O)CN2CCCCCCC2)c1	-7.5%	13.4%	4.0	2.8%	4.6	2.4
CN(C)/C=C/C(=O)c1ccc(-n2cccc2)cc1	2.6%	13.3%	-5.4	13.2%	-7.4	-1.9
COC(=O)c1ccc(N2CCc3ccccc32)c([N+](=O)[O-])c1	u	1.5%	-70.1*	4.8%	-29.4	-2.8
Cc1coc2c(C)c3oc(=O)c(CCC(=O)N[C@@H](C)C(=O)N[C@@H](Cc4ccccc4)C(=O)O)c(C)c3cc12	-16.1%	u	-69.4*	-19.6%	-80.1*	2.9
Cc1ccc(S(=O)(=O)Nc2nc(CN3CCOCC3)nc3sc(C(=O)O)c(C)c23)cc1	x	17.8µM*	-12.5	x	1.0	x
COc1cc(N/N=C/c2ccccc2O)ncn1	8.7%	30.5%	-88.4*	u	-95.8*	5.0
CO[C@@H]1[C@@H](OC2OC(C)C(OC3CC(C)(O)C(O)C(C)O3)C(N(C)C)C2O)[C@@H](CC=O)C[C@@H](C)[C@@H](OC2CCC(N(C)C)C(C)O2)/C=C/C=C/C[C@@H](C)OC(=O)C[C@H]1OC(C)=O (some centres undefined)	x	14.1%	x	x	x	x
C=C[C@@H](C1=CC(=O)C(OC)=C(OC)C1=O)c1ccccc1	1.8%	x	x	x	x	2.7
CCc1cccc(N2C(=O)N(CC(=O)NCc3cccc(OC)c3OC)c3ccccc3S2(=O)=O)c1	x	0.2%	x	x	x	x
CCOc1ccc(S(=O)(=O)Nc2cc(SCC(=O)O)c(O)c3ccccc23)cc1	u	-14.5%	-13.0	u	x	u
C[C@H](NC(=O)c1ccco1)C(=O)Nc1nnc(SCc2ccccc2)s1	x	2.3%	1.8	x	7.5	x
CC(C)NS(=O)(=O)c1ccc(OCC(=O)N2CCN(c3ccccc3F)CC2)cc1	x	0.0%	x	x	x	x
COc1c(Cl)cc(Cl)cc1C(=O)Nc1cccc(-c2nc3ccccc3o2)c1C	x	-14.8%	x	x	x	x
COc1ccc(CC(N)c2csc(Nc3cc(NCCCO)ncn3)n2)cc1 (centres undefined)	x	25.5%	-90.6*	x	-92.9*	x
O=C(Nc1nc(-c2ccccn2)cs1)c1ccco1	u	-1.4%	-79.2*	0.6%	-92.9*	4.0
COc1ccc(Cc2nnc(NN)[nH]c2=O)cc1OC	-9.9%	22.4µM*	-91.0*	u	1.2	-6.2
Cc1ccc2cc(C3C(C#N)=C(N)Oc4c3ccc3cccnc43)c(=O)[nH]c2c1 (centres undefined)	u	-5.4%	-71.7*	0.9%	-93.7*	u
COc1cc(/C=N\NC(=O)c2sc(N)nc2C)cc(OC)c1OC	-18.0%	24.6%	-82.4*	-0.6%	-84.1*	0.1
